Shn3 3UTR inh – reduction of Shn3 3'UTR firefly luciferase signal, primary screen, Schnurri-3 inhibitor project, cell-based, Clone20 osteoblasts, set 2; Clone20 osteoblast Shn3 3'UTR firefly luciferase, 24 h; inhibition, % at 12.5 µM; 360,000 compounds, 0.52% hits; AID 588674, 2011;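 active = mean inhibition of at least 75% with every replicate also reaching 75%; inconclusive = mean inhibition at least 75% but some replicate below; inactive = mean inhibition below 75%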
TWEAK Fn14 block – inhibitors of TWEAK-Fn14 signaling, primary screen, luciferase reporter cells, uHTS; TWEAK-stimulated Fn14 reporter cells, luciferase luminescence, 8 h; 360,000 compounds, 2% hits; inhibition, % at 10 µM; in the data active = inhibition above about 50%
MITF TRPM1 inh – inhibitors of MITF-dependent TRPM1 promoter reporter, primary screen, cell-based, SK-MEL-5, single point, luciferase; inhibition, % at 12.5 µM; 330,000 compounds, 0.83% hits; SK-MEL-5 TRPM1 promoter luciferase, 24 h;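 active = mean inhibition across replicates of 60% or more, whatever share of single replicates reaches that level; inconclusive = some that reach 60%, reason not given; inactive = mean inhibition across replicates below 60%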
EBV LMP1 NFkB – EBV LMP1-driven NF-kappaB luciferase reporter inhibitors, primary screen, cell-based, luminescence, single point; LMP1-induced NF-kappaB luciferase reporter cells; inhibition, % at 12.5 µM; 350,000 compounds, 0.69% hits; AID 504558, 2011; in the data active = inhibition above about 41%; inconclusive = no clear call, values can overlap the other calls
TROY NFkB inh – inhibitors of TROY-driven NF-kB signaling, primary screen, Q293 LMP1-TROYcd cells, NF-kB luciferase, uHTS. Q293 LMP1-TROYcd NF-kB luciferase reporter, 4 h. inhibition, % at 10 µM. 360,000 compounds, 0.98% hits;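 active = compounds whose plate-normalised and pattern-corrected inhibition of the luciferase reporter signal at the single screening dose is 50% or more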
Peg3 promoter – Peg3 promoter-driven luciferase inhibitors, primary screen, cell-based, HeLa, luciferase luminescence. 360,000 compounds, 1.7% hits. HeLa PEG-Prom luciferase reporter, overnight. inhibition, % at 20 µM;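 active = inhibition of at least 50% at 20 µM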
A number is an active result; . = inactive; ? = inconclusive; / = no result given; ! = not confirmed by another sample. The list is not random: actives were taken first. Their share in the collection is about 4.1%.

SMILES	Shn3 3UTR inh	TWEAK Fn14 block	MITF TRPM1 inh	EBV LMP1 NFkB	TROY NFkB inh	Peg3 promoter
CCCOc1ccc(/C=N/Nc2cc(N3CCOCC3)ncn2)c(O)c1	90	.	.	.	.	.
O=[N+]([O-])c1cc(C(F)(F)F)cc([N+](=O)[O-])c1NCCNC(=S)Nc1ccc(Cl)c(Cl)c1	/	.	.	.	58	53
COc1ccc(S(=O)(=O)N2CCOCC2)cc1NC(=O)c1cccs1	.	.	.	.	.	.
COc1ccc(CNCCC(c2ccc(OC(C)C)cc2)c2ccccc2OC)cc1OC (stereo not drawn)	.	.	66	.	.	87
COc1ccc(-c2cc(C(=O)NC(Cc3cc4ccccc4[nH]3)C(=O)O)c(C)o2)cc1OC (stereo not drawn)	.	.	.	.	.	.
O=c1c(Cl)c(Cl)cnn1Cc1nnc(-c2ccc(Cl)cc2)o1	.	86	87	.	52	107
Cc1cc(=O)[nH]c(SCC(=O)N2CCCC2)n1	.	.	.	.	.	.
COc1cccc(OC)c1C(=O)NCCc1ccccc1	.	.	.	.	.	.
O=C(OCC(=O)N1CCN(C(=O)c2ccco2)CC1)c1ccccc1C(=O)c1ccccc1	.	79	.	.	/	.
CC(=O)CC1=NC(C)(C)Cc2ccccc21	.	.	.	.	53	.
CCOc1ccc(N(CC(=O)NCCSCc2ccccc2)S(C)(=O)=O)cc1	.	.	.	.	.	.
COc1ccc(CCC(C)N(C)Cc2ccccc2)cc1 (stereo not drawn)	.	.	.	.	.	.
COc1ccc(CCN(C)C(=O)c2ccc(C)c(S(=O)(=O)N3CCCCC3)c2)cc1OC	.	.	.	.	.	.
COc1ccc(CN(C)C(=O)Cc2ccc(OC)c(S(=O)(=O)N3CCOCC3)c2)cc1	.	.	.	.	.	.
COc1cccc(CNC(=S)Nc2ccc3c(c2)c(=O)n(C)n3Cc2ccccc2)c1	.	.	/	/	.	.
COc1cc(/C=C(\C#N)C(=O)N2CCOCC2)ccc1OCc1ccccc1	.	.	.	.	.	.
CCOC(=O)c1c(N2C(=O)Nc3cc(Cl)c(Cl)cc3N2O)sc2c1CCCCC2	.	.	.	.	53	.
COc1cccc2c1C(=O)c1c(O)c3c(c(O)c1C2=O)C[C@@](O)(C(=O)CO)C[C@@H]3OC1CC(N)C(O)C(C)O1 (stereo partly drawn)	87.2	76.0	.	61.9	.	95.8
O=C(O)CCC(=O)Nc1ccc(N=Nc2ccccc2)cc1	.	.	.	.	.	.
O=C(NCCC1=CCCCC1)C1CCC(CNc2nc(=S)[nH]c3ccccc23)CC1 (stereo not drawn)	.	.	64	.	.	.
Cc1onc(-c2ccccc2)c1C(=O)Nc1sc2c(c1C(N)=O)CCC2	.	.	.	.	.	.
CCCSc1ccc([C@@H]2[C@@H]3C(=O)N(C)C(=O)[C@@H]3[C@]3(C(=O)OC)CCCCN23)cc1OC	.	.	.	.	.	.
COc1ccc(NC(=O)COC(=O)c2ccc(Cl)c(S(N)(=O)=O)c2)c([N+](=O)[O-])c1	.	.	.	.	.	.
COc1ccc(C(=O)O/N=C(\N)Cc2ccc(Cl)cc2)cc1OC	.	72	.	.	.	113
CC(C)C[C@@H](CN1CCC[C@@H]1CN1C(=S)NC[C@@H]1Cc1ccccc1)N1C[C@H](Cc2ccc(O)cc2)N(CC2CCCCC2)C1=S	.	.	/	/	.	.
SMILES	Shn3 3UTR inh	TWEAK Fn14 block	MITF TRPM1 inh	EBV LMP1 NFkB	TROY NFkB inh	Peg3 promoter
Clc1ccc(-c2nnc(NC3=NCCCCC3)o2)cc1	.	93	.	46	66	.
O=c1[nH]c2ccccc2nc1-c1ccccc1	.	.	.	.	.	.
CCN1CCN(c2ccc(S(=O)(=O)N3CCCCC3)cc2NC(=O)COc2ccc(F)cc2Cl)CC1	.	.	.	.	.	.
CC(SC#N)C(=O)C12CC3CC(CC(C3)C1)C2 (stereo not drawn)	.	72	.	.	.	.
Cc1cc(O)c(C(C)C)cc1C1(c2cc(C(C)C)c(O)cc2C)OC(=O)c2ccccc21	.	97	.	.	85	111
COc1cc(/C=C2\C(=N)N3N=C(S(C)(=O)=O)SC3=NC2=O)cc(OC)c1OCCOc1cccc(C)c1	.	.	.	.	.	.
COc1cccc2sc(Nc3nc(-c4ccccn4)cs3)nc12	.	104	.	46	.	.
COc1ccc(F)cc1S(=O)(=O)Nc1cc2c3c(c1)CCC(=O)N3CCC2	.	.	.	.	.	.
CCCN1CCC(=O)N([C@H](CSc2ccccc2)CC(C)C)CC1	.	.	.	.	.	.
Oc1ccc2ccccc2c1-c1sc(Nc2ccccc2)n[n+]1-c1ccc(F)cc1	.	.	.	.	.	.
CC1=CN2C(=N)/C(=C/c3ccc([N+](=O)[O-])o3)C(=O)N=C2S1	94	.	89	.	.	107
CCc1ccc(OCCCC(=O)Nc2ccc(S(=O)(=O)Nc3cc(C)nc(C)n3)cc2)cc1	.	55	.	.	.	.
O=C(O)C1(c2ccccc2)CCN(S(=O)(=O)c2ccc(F)c(F)c2)CC1	.	.	.	.	.	.
O=C(CN1C(=O)NC2(CCCCC2)C1=O)N1CCN(c2ncccn2)CC1	.	.	.	.	.	.
CC(C)c1ccc(/C=C/C(=O)Nc2nc3ccc([N+](=O)[O-])cc3s2)cc1	.	.	.	.	.	.
CCCN(C(=O)c1cccc(-n2cccc2)c1)c1c(N)n(Cc2ccccc2)c(=O)[nH]c1=O	.	.	.	.	.	.
CN(C)S(=O)(=O)c1cccn1-c1ncc(C(F)(F)F)cc1Cl	.	.	.	56	.	.
Cc1cc(Cl)c(S(=O)(=O)N2CCSCC2)cc1OCC(=O)NC1CCCCC1	88	61	.	.	.	.
O=C(Nc1ccc(N2CCN(C(=O)c3cccs3)CC2)cc1)c1ccc([N+](=O)[O-])o1	.	.	98	.	.	107
O=C(CC(Nc1ccccc1Cl)C(=O)O)c1ccccc1 (stereo not drawn)	.	61	.	.	65	.
COc1ccccc1C(CCNCc1ccc(N(C)C)cc1)c1ccc(OC(C)C)cc1 (stereo not drawn)	93	.	77	.	.	107
CCN(CC)S(=O)(=O)c1ccc(N/N=C/c2cc(OC)ccc2O)nc1	.	.	?	46	.	.
Cn1c(N)c(C(=O)COC(=O)c2ccc(-c3ccccc3)cc2)c(=O)n(C)c1=O	.	.	.	.	.	.
CCOCC(=O)NC1CCc2cc(OC)c(OC)c(OC)c2-c2ccc(SC)c(=O)cc21 (stereo not drawn)	.	.	.	.	.	.
COc1ccc(NC(=O)Cc2c(O)c3ccccc3[nH]c2=O)cc1	.	.	.	.	.	.

Assay outcomes as filed in PubChem BioAssay.
